Reference: PubChem BioAssay (Tox21)
Records with an inconclusive call do not appear. The source made the active and inactive calls. Unless noted, the call rests on the fitted dose curve; in most records, active means well fitted curve in the direction sought with a large enough effect in the repeat runs; inconclusive means weak or mixed curves; inactive means no such curve, though single readings can be large; an effect the other way counts as inactive or inconclusive.

Assays:
[1] = qHTS assay to identify small molecule antagonists of the estrogen related receptor (ERR) signaling pathway - cell viability counter screen (AID 1224818);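 further: series mostly up to about 46 µM; viability measured after 17.5 h of compound exposure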
Procedure, shortened: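 ERR reporter cells plated 6 h at 37 C/5% CO2, then compounds in DMSO pin-transferred and incubated 17.5 h at 37 C. Viability read as CellTiter-Fluor fluorescence after 30 min at 37 C.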

[2] = qHTS assay to identify small molecule antagonists of the estrogen related receptor (ERR) signaling pathway (AID 1224819; further: nearly all actives have a fitted effect of over 50% in size; further: potency means the concentration at half of the fitted maximal effect)
Procedure, shortened: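 ERR reporter cells were plated at 2,000 cells/well and left 6 h at 37 C/5% CO2 before pin-tool transfer of compounds in DMSO. After 18 h at 37 C, One-Glo was added and luminescence was read 30 min later at room temperature.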

[3] = qHTS assay to identify small molecule agonists of the estrogen related receptor (ERR) signaling pathway (AID 1224820); further: potency means the concentration at half of the fitted maximal effect
Procedure, shortened: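 ERR reporter cell line (from NTP), 2,000 cells/well, incubated 6 h before compound addition, then 18 h at 37 C. Luminescence measured 30 min after One-Glo reagent at room temperature.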

[4] = tested on: estrogen-related receptor alpha (ERRalpha) with PGC-1alpha coactivator, human; assay: qHTS assay to identify small molecule antagonists of the estrogen related receptor signaling pathway with the pleiotropic PPARgamma coactivator (PGC) (AID 1224821; calls by dose curve; further: nearly all actives have a fitted effect of over 50% in size; further: potency means the concentration at half of the fitted maximal effect)
Procedure, shortened: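 PGC/ERR reporter cell line, plated 6 h before compound addition, then exposed 18 h at 37 °C. Luciferase activity read by luminescence 30 min after One-Glo addition; decrease indicates antagonism.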

[5] = qHTS assay to identify small molecule antagonists of the estrogen related receptor signaling pathway with the pleiotropic PPARgamma coactivator (PGC) cell viability counter screen (AID 1224822; further: potency means the concentration at half of the fitted maximal effect)
Procedure, shortened: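 PGC/ERR cells were seeded at 2,000 cells/well, rested 6 h at 37 C/5% CO2, then given compounds in DMSO by pin tool and incubated 17.5 h at 37 C. Viability came from CellTiter-Fluor fluorescence after 30 min.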

[6] = qHTS assay to identify small molecule agonists of the estrogen related receptor signaling pathway with the pleiotropic PPARgamma coactivator (PGC) (AID 1224823); further: potency means the concentration at half of the fitted maximal effect
Procedure, shortened: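 PGC/ERR reporter cells seeded 6 h, then exposed to compounds (23 nL in DMSO) for 18 h at 37 C. One-Glo luciferase luminescence read after 30 min at room temperature.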

Measured: Potency

NCCC1CCCC(CCN)N1 (centres undefined)
inactive: all assays above

O=c1[nH]ccc2c(O)cccc12
inactive: all assays above

Cc1cccc(/C=C/c2ccccc2)n1
active: [3] 13.3 µM | [6] 13.9 µM
inactive: all other assays above

CCCC(CCC)C(=O)OC1CC2CCC(C1)[N+]2(C)C (centres undefined)
inactive: all assays above

CC(C)(C)c1onc(OCP(=O)(O)O)c1CC(N)C(=O)O (centres undefined)
inactive: all assays above

CCCCCCCCc1ccc(-c2ccc(C(=O)O)cc2)cc1
inactive: all assays above

CCN1/C(=C/C(C)=O)Sc2ccc(OC)cc21
active: [2] 11.9 µM | [4] 5.11 µM
inactive: all other assays above

CCNC(=O)[C@H]1O[C@@H](n2cnc3c(N)nc(NCCc4ccc(CCC(=O)O)cc4)nc32)[C@H](O)C1O (some centres undefined)
active: [6] 1.28 µM
inactive: all other assays above

NOCC(=O)O
inactive: all assays above

Brc1c(Br)c(Br)c2n[nH]nc2c1Br
active: [2] 22 µM | [4] 21.1 µM
inactive: all other assays above

COCc1nc2c([nH]1)c(=O)n(C)c(=O)n2CC(C)C
inactive: all assays above

O=C1/C(=C/c2ccsc2)CC/C1=C\c1cccs1
active: [3] 24.6 µM | [6] 21.1 µM
inactive: all other assays above

NC(=O)CC[C@H](N)C(=O)O
inactive: all assays above

CCCCCCC(=O)OC1CC(C)(C)NC(C)(C)C1
inactive: all assays above

CO/N=C(\C(=O)N[C@@H]1C(=O)N2C(C(=O)O)=C(CSc3nc(=O)c(O)nn3C)CSC12)c1csc(N)n1 (some centres undefined)
inactive: all assays above

NC1(C(=O)O)CCc2cc(C(=O)O)ccc21 (centres undefined)
inactive: all assays above

CC1(C)CCC(NC(=O)[C@@H](N)CCC(=O)O)CC1
inactive: all assays above

S=C(Nc1ccccc1)Nc1nccs1
active: [4] 0.81 µM | [5] 335 nM
inactive: all other assays above

CCCCCCCC/C=C\CCCCCCCC(=O)NCCO
inactive: all assays above

CC(C)(C=O)Cc1cc(C(C)(C)C)c(O)c(C(C)(C)C)c1
inactive: all assays above

O=c1[nH]c(=O)c2nc3ccccc3nc2[nH]1
inactive: all assays above

O=C(O)Cc1ccc(O)c(O)c1
inactive: all assays above

Fc1ccc(CN(C2=NCCN2)c2c(Cl)cccc2Cl)cc1
inactive: all assays above

CN1C2CCCC1CC(NC(=O)c1nn(C)c3ccccc13)C2 (centres undefined)
inactive: all assays above

CC(C)C[C@H](NC(=O)[C@H](O)[C@H](N)Cc1ccccc1)C(=O)O
inactive: all assays above

COc1ccc2c(c1)c(CC(=O)O)c(C)n2C(=O)c1ccccc1
inactive: all assays above

CN1CCN(c2nc3cc(C(F)(F)F)ccc3n3cccc23)CC1
inactive: all assays above

CCCCCCCCCCCCCCCCCCOC[C@H](COP(=O)([O-])OCC[N+](C)(C)C)OC
inactive: all assays above

NC(N)=[N+]1CCc2ccccc2C1
inactive: all assays above

Nc1ccc(-c2ccc3ccccc3n2)cc1
active: [3] 2.46 µM | [6] 1.96 µM
inactive: all other assays above

CC(C)[C@@H]1CC[C@@H](C)C[C@@H]1P(=O)(c1ccccc1)c1ccccc1
inactive: all assays above

CC(C)(C)NCC(O)COc1cccc2[nH]c(=O)[nH]c12 (centres undefined)
inactive: all assays above

COc1cc(CNC(=O)CCCCCCC(C)C)ccc1O
inactive: all assays above

C[N+]1(CCCCC[N+]2(C)CCCC2)CCCC1
inactive: all assays above

CN(C)C(N)=NCCC[C@H](N)C(=O)O
inactive: all assays above

N#Cc1cc([N+](=O)[O-])c2sc(C(N)=O)[n+]([O-])c2c1
inactive: all assays above

N=c1c[n+](N2CCOCC2)[n-]o1
inactive: all assays above

O=[N+]([O-])c1cccc2c(Br)[nH]nc12
inactive: all assays above

NCCSSCCN
inactive: all assays above

CNCCNS(=O)(=O)c1cccc2cnccc12
active: [2] 21.1 µM | [4] 9.08 µM
inactive: all other assays above

CC(=O)/C(C)=N/O
inactive: all assays above

Nc1nc(N)c2nc(CNc3ccc(C(=O)NC(CCC(=O)O)C(=O)O)cc3)cnc2n1 (centres undefined)
active: [2] 0.0438 µM | [4] 0.0619 µM
inactive: all other assays above

CN1[C@@H](CC(=O)c2ccccc2)CCC[C@H]1C[C@H](O)c1ccccc1
inactive: all assays above

N[C@H]1CONC1=O
inactive: all assays above
